# PubChem BioAssay (EPA / NIEHS)
# Activity calls are given as the source filed them. How the source made its calls: active means hit-call score of the fitted dose curve at least 0.9, where 1 is the maximum; inactive means score below 0.9.
# Test: ATG_VDRE_CIS: Attagene CIS-FACTORIAL HepG2 Assay for human Vitamin D Receptor Element (VDRE) (AID 2282968)
# Conditions: HepG2 VDRE cis-reporter transcription, actives raise or lower the signal
# Procedure: ATG_CIS is a cell-based, multiplexed-readout assay that uses HepG2, a human liver cell line, with measurements taken at 24 hours after chemical dosing in a 24-well plate.ATG_VDRE_CIS is one of 52 assay component(s) measured or calculated from the ATG_CIS assay. It is designed to make measurements of mRNA induction, a form of inducible reporter, as detected with fluorescence intensity signals by Reverse transcription polymerase chain reaction (RT-PCR) and Capillary electrophoresis technology.Data from the assay component ATG_VDRE_CIS was analyzed into 1 assay endpoint. This assay endpoint, ATG_VDRE_CIS, was analyzed with bidirectional fitting relative to DMSO as the negative control and baseline of activity. Using a type of inducible reporter, measures of mRNA for gain or loss-of-signal activity can be used to understand the reporter gene at the transcription factor-level as they relate to the gene VDR. Furthermore, this assay endpoint can be referred to as a primary readout, because this assay has produced multiple assay endpoints where this one serves a reporter gene function. To generalize the intended target to other relatable targets, this assay endpoint is annotated to the nuclear receptor intended target family, where the subfamily is non-steroidal.
# Human liver HepG2 cells are transiently transfected with multiple reporter transcription units (MRTUs) in 6-well plates using FuGene 6 reagent (Roche; 3 ml FuGene/1 mg DNA). The MRTU constructs are regulated by a cis-regulating element (promoter). […] A major difference between the CIS and TRANS system is that in CIS activities of endogenous TFs are measured, whereas the TRANS assay evaluates changes in activities of exogenous, chimeric NR-Gal4 proteins. […] At the end of 24 hour incubation, total RNA was isolated using TriZol reagent (Invitrogen). The isolated RNA is then reverse-transcribed using oligo(dT) primer and Mo-MLV reverse transcriptase (Invitrogen) with DNAse I (Ambion) treatment for 30 min. The one-tenth of the produced cDNA was amplified by PCR using Taq DNA polymerase (Invitrogen) and two reporter sequence-specific primers. The PCR products were fluorescently labeled by primer extension with 6-arboxyfluorescein (6-FAM) 5'-labeled reporter sequence-specific primer (2 min at 95 C, 20 s at 68 C and 10 min at 72 C) and these products were digested with 5U of HpaI (New England Biolabs) for 2h at 37 C. The fragments were purified using Qiaquick PCR columns (Qiagen), analyzed on an ABI 3130xL genetic analyzer (Applied Biosystems) with peak positions identified by using a set of X-rhodamine (ROX)-labeled MapMarker1000 molecular weight standards (BioVentures). The raw capillary electrophoresis data was processed using Attagraph software (Attagene).
SMILES,outcome,AC50
N#CCCCl,inactive,–
Oc1ccc(Cl)cc1,inactive,–
N#CCNCC#N,inactive,–
C[N+](=O)[O-],inactive,–
O=[N+]([O-])c1cc(C(F)(F)F)c(Cl)c([N+](=O)[O-])c1Cl,–,5.51 µM (active)
CC(C)(c1cc(Cl)c(O)c(Cl)c1)c1cc(Cl)c(O)c(Cl)c1,–,27.2 µM (active)
O=C(O)c1cc[c]([Hg][Cl])cc1,inactive,–
Nc1ccccc1C(=O)Oc1ccc2ccccc2c1,inactive,–
CC[N+](=O)[O-],inactive,–
CC(C)COP(=O)(OCC(C)C)OCC(C)C,–,55.8 µM (active)
CC(C)(O)C#N,inactive,–
CCc1cc(C)cc(CC)c1-c1c(OC(=O)C(C)(C)C)n2n(c1=O)CCOCC2,inactive,–
CCC1CCC(=O)O1 (stereo not given),inactive,–
CN(C)N,inactive,–
Nc1ccccc1C(=O)OCCc1ccccc1,–,22.3 µM (active)
O=[N+]([O-])c1ccc(Cl)cc1,inactive,–
CCC(Br)(CC)C(=O)NC(N)=O,inactive,–
COC(=O)COc1ccc(Cl)cc1Cl,inactive,–
CN(C)CCC#N,inactive,–
Clc1ccc(-c2ccccc2)cc1,inactive,–

SMILES,outcome,AC50
Nc1ccccc1,inactive,–
N#Cc1cccc(C#N)c1,inactive,–
CCOP(=O)(OCC)Oc1ccc([N+](=O)[O-])cc1,inactive,–
CC(=O)C=Cc1ccccc1,–,100 µM (active)
CC(=O)c1cc2c(cc1C)C(C)(C)C(C)CC2(C)C (stereo not given),inactive,–
BrCBr,inactive,–
CCC(=O)c1ccc(Cl)cc1,inactive,–
CC(C)C(=O)Cl,inactive,–
C[C@]12CC[C@H](O)C[C@H]1CC[C@@H]1[C@@H]2C[C@@H](O)[C@]2(C)[C@@H](C3=CC(=O)OC3)CC[C@]12O,–,2.08 µM (active)
CCC(C)c1cc(C(C)(C)C)cc(-n2nc3ccccc3n2)c1O (stereo not given),inactive,–
O=C1Nc2ccc(Cl)cc2C(c2ccccc2)=NC1O (stereo not given),inactive,–
C=COCCCl,inactive,–
CNC(=N[N+](=O)[O-])NCC1CCOC1 (stereo not given),inactive,–
O=C(O)COc1ccccc1,inactive,–
CCc1cccc(C)c1N(C(=O)CCl)[C@@H](C)COC,–,2.13 µM (active)
CCOP(=O)(OCC)OCC,inactive,–
CCCC=NO,inactive,–
O=c1c2ccccc2c(=O)c2c1cc(Cl)c1[nH]c3c([nH]c12)c(Cl)cc1c(=O)c2ccccc2c(=O)c13,inactive,–
[Cl-].[Cl-].[Cl-].[Yb+3],inactive,–
COC(=O)c1ccccc1S(=O)(=O)NC(=O)Nc1nc(C)cc(C)n1,inactive,–
